An excerpt weighted towards active compounds, which were near 1% of everything screened.
PrP 5UTR inh: inhibition of PrP 5' UTR reporter expression | cell-based PrP 5' UTR mRNA reporter, plate reader | inhibition, % (test concentration not listed) | 340,000 compounds, 0.35% hits; in the data active = inhibition above about 52%; note: 0 = median of the neutral control wells
Mtb hypoxia rep: PubChem AID 1159583. fluorescence inhibition, % (test concentration not listed). M. tuberculosis hypoxia-regulated fluorescent reporter, fluorescence. 300,000 compounds, 0.1% hits; in the data active = fluorescence inhibition mostly above about 23%, no sharp cut-off; inactive = mostly below about 17%
BioA inh: M. tuberculosis BioA enzyme inhibitors, primary screen, biochemical, plate reader, single point, HTS. 7,8-diaminopelargonic acid synthase BioA (Mycobacterium tuberculosis). purified M. tuberculosis BioA enzyme. inhibition, % at 9.99 µM. 360,000 compounds, 0.096% hits. AID 602481, 2012; in the data active = inhibition above about 40%
FadD28 binding: inhibitors of FadD28 bisubstrate probe binding, primary screen, biochemical, fluorescence polarization, single point. AID 588549, 2011. inhibition, % at 12.5 µM. 360,000 compounds, 0.22% hits; in the data active = inhibition above about 8.5%, passing the limit was not always enough
TcdB GH inh: TcdB glycohydrolase inhibitors, primary screen, biochemical, single point, plate reader. Toxin B (Clostridioides difficile), P18177. TcdB glycohydrolase enzymatic assay. inhibition, % at 9.99 µM. 350,000 compounds, 0.24% hits. AID 652162, 2013; in the data active = inhibition above about 10%
Target sequence (P18177 whole entry, looked up): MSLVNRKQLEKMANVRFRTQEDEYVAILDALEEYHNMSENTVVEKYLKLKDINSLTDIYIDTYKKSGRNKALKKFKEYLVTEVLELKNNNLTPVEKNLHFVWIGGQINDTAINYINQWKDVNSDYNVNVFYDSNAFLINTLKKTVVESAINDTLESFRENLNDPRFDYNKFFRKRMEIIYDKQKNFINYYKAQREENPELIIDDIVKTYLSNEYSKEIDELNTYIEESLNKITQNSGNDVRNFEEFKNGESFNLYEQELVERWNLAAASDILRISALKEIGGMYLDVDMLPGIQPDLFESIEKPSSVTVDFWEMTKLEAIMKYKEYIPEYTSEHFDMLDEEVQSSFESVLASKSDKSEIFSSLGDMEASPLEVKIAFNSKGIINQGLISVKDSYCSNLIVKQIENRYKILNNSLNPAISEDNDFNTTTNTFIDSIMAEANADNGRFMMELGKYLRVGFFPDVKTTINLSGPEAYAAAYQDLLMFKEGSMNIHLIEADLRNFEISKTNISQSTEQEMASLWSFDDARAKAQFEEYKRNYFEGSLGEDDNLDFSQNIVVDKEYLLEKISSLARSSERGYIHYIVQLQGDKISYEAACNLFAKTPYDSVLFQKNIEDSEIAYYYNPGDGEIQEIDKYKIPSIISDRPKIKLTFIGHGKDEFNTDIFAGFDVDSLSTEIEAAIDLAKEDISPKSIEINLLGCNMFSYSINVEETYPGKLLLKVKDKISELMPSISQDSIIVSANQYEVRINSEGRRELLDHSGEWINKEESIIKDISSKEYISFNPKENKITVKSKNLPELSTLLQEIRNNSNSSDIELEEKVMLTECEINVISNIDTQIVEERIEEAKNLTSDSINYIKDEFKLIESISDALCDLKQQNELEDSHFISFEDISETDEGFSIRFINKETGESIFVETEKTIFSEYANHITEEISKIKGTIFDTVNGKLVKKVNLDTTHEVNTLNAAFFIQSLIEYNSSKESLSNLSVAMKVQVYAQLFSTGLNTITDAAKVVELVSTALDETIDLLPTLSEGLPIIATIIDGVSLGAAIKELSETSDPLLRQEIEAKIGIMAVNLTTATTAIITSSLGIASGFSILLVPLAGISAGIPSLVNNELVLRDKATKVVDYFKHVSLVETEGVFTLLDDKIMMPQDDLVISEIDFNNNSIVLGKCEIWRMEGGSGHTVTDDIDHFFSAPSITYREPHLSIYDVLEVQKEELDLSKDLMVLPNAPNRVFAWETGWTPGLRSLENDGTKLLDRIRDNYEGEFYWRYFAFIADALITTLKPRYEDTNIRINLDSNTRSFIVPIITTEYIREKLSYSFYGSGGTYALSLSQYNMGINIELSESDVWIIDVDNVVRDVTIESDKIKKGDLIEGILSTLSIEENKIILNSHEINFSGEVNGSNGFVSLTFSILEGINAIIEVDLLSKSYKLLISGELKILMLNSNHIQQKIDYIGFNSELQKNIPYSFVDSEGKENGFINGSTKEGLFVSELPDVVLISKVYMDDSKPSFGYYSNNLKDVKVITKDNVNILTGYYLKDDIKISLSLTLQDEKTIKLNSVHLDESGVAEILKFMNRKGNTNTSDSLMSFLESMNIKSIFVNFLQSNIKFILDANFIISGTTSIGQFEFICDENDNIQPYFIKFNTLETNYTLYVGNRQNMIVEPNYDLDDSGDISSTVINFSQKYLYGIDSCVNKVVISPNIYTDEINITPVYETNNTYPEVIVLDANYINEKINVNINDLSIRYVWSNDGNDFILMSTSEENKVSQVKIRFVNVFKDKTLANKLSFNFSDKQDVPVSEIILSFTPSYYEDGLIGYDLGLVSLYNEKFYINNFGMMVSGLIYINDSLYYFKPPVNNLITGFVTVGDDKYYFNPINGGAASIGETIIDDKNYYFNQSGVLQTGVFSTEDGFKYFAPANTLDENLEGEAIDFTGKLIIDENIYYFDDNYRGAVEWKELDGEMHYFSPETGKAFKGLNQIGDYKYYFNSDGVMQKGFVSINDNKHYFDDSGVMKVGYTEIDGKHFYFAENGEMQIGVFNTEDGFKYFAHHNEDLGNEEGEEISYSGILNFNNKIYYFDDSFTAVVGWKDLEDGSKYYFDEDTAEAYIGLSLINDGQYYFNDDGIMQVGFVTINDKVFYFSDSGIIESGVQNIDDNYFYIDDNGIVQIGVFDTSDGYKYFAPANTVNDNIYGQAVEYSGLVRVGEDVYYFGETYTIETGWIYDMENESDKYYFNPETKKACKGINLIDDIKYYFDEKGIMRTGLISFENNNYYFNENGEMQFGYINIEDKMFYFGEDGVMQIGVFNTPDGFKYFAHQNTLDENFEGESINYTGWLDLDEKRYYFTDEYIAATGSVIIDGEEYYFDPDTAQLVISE
PriA SSB inh: inhibitors of Klebsiella pneumoniae PriA binding to SSB C-terminal tail, primary screen, biochemical, AlphaScreen | PriA–SSB C-terminal tail interaction (Klebsiella pneumoniae) | AlphaScreen SSBct-PriA binding, biotinylated peptide | inhibition, % at 33 µM | 430,000 compounds, 0.6% hits | AID 1272365, 2023; in the data active = inhibition mostly above about 37%, no sharp cut-off; inactive = mostly below about 20%;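 note: plate controls were negative control peptide for no effect and reference peptide for full effect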
The depositor's hits bear a star; i = inactive; . = no result shown; ! = a repeat was not active.

SMILES	PrP 5UTR inh	Mtb hypoxia rep	BioA inh	FadD28 binding	TcdB GH inh	PriA SSB inh
Cn1ccnc1SCC1CCN(C(=O)c2cccs2)CC1	.	.	.	.	.	35.0*
O=C(CN1CCC(C(=O)c2ccc(F)cc2)CC1)Nc1ccccc1	-16.1	10.7	0.7	-5.2	.	3.4
Cc1nnc(SCC(=O)NCc2ccco2)n1-c1ccc(F)cc1	-4.4	3.8	1.9	-1.0	.	-2.0
COc1ccccc1-n1c(SCC(=O)O)nc2c(sc(=S)n2-c2ccc(Cl)c(C)c2)c1=O	9.7	1.7	1.3	-2.0	12.8*	0.7
O=C(O)c1ccc2c(c1)C1C(Cl)C(Sc3ccccc3[N+](=O)[O-])CC1C(c1cccc([N+](=O)[O-])c1)N2 (stereo unspecified)	-20.5	2.7	17.1	43.2*	.	3.5
COCC(=O)N1CC[C@@H]2[C@H]1c1cc(-c3ccc(OC)cc3)ccc1N(C)[C@H]2CO	.	.	2.4	.	17.5*	.
CCCN1CCCc2cc(CCNS(=O)(=O)c3ccc(OC)cc3)ccc21	.	.	.	.	.	62.0*
Cc1ccc(NC(=O)c2ccc(Nc3c([N+](=O)[O-])cc([N+](=O)[O-])cc3[N+](=O)[O-])cc2)cc1	-35.1	45.7*	.	1.1	0.4	-3.0
S=c1[nH]nc(-c2ccccn2)n1/N=C/c1ccc(Cl)cc1	-24.5	.	.	0.7	15.2*	.
COc1ccccc1Nc1nc(-c2ccccn2)cs1	.	.	.	.	.	26.2
OC(CNCCC1C=Nc2ccccc21)Cn1c2ccc(Cl)cc2c2cc(Cl)ccc21 (stereo unspecified)	2.0	-3.3	0.0	-4.9	.	65.3*
C[C@@H]1[C@H]2CCCC[C@H]2CN(C(=O)OC(C)(C)C)[C@@H]1c1cn(Cc2ccccc2)c2ccc(F)cc12	-19.4	5.6	0.6	-3.4	0.3	-4.7
CCCN1CCCc2cc(CCNC(=O)COc3ccccc3F)ccc21	.	.	.	.	.	83.0*
CCc1ccc(N=c2c([N+](=O)[O-])nn(-c3ccccc3)n2O)cc1	.	8.8	-0.9	1.6	.	69.9*
O=C(CSc1ccc(-c2ccccn2)nn1)NCc1ccco1	.	.	.	.	.	71.0*
Oc1ccc(-c2ccc(O)c3ncccc23)c2cccnc12	.	.	.	.	.	51.0
Cc1nc(N)sc1C(=O)N/N=C/c1c[nH]c2ccccc12	-17.4	.	-0.8	9.9*	.	.
CCCN1CCCc2cc(CCNS(=O)(=O)c3ccc(F)c(C)c3)ccc21	.	.	.	.	.	59.0*
O=C(COc1ccc2ccccc2c1)NCCOc1ccc2c(c1)OCO2	.	.	.	.	.	37.0*
Cc1cccc(CC(=O)NCCn2c(C)cc3ccccc32)c1	-27.9	10.2	-0.1	-1.4	1.8	37.9
Cc1ccc(OCCCC(=O)Nc2ccc3c(c2)OCO3)c(C)c1	.	.	.	.	.	36.0*
Cc1cc(C(=O)COc2ccccc2C(N)=O)c(C)n1CC1CCCO1 (stereo unspecified)	-31.7	7.8	-0.6	-0.5	-0.1	0.9
CCN1CCN(c2cc(N3CCN(C(=O)c4ccco4)CC3)c3c4c(onc24)-c2ccccc2C3=O)CC1	-10.1	.	-3.9	1.3	.	76.2*
CCOC(=O)c1ccc(NC(=O)CSc2nc(CC(N)=O)cc(=O)[nH]2)cc1	.	.	.	.	.	-15.0
O=C(/C=C/c1ccc(F)cc1)NC(=S)NNC(=O)c1cnccn1	17.9	-3.6	.	-1.2	0.8	39.6*
SMILES	PrP 5UTR inh	Mtb hypoxia rep	BioA inh	FadD28 binding	TcdB GH inh	PriA SSB inh
Cc1nc(C)c(-c2ccc(=O)n(CCNC(=O)c3c(-c4ccccc4Cl)noc3C)n2)s1	.	.	.	.	.	37.0*
CCOC(=O)N1CCN(C(=O)C2CCCN(c3ccc(-c4ccc(C)c(C)c4)nn3)C2)CC1 (stereo unspecified)	.	.	.	.	.	-5.0
O=C(Nc1ccc(Cl)cn1)c1ccc(COCC(F)(F)C(F)F)o1	-40.3	7.6	1.3	-0.6	.	-24.5
COc1cccc(C(=O)Nc2ccc(Cl)c3ncsc23)c1OC	.	.	.	.	.	2.0
Cc1cc2ccccc2n1CCNC(=O)Cc1ccccc1	-7.8	-3.7	-0.9	-1.6	-0.7	44.1*
O=S(=O)(NC1CCCC1)c1ccc(S(=O)(=O)N2CCCN(Cc3ccccc3)C2)cc1	-31.3	4.2	.	-4.4	-0.1	-3.1
COCCNC(=O)Nc1cc(OC)cc2cccnc12	.	.	.	.	.	53.0*
COc1cc(/C=C/C(=O)Nc2nncs2)cc(OC)c1OC	.	.	.	.	.	4.0
Cc1ccc(CNc2nccn(-c3cccc(Cl)c3C)c2=O)cc1	.	.	.	.	.	46.0*
O=C(CN1C(=O)NC2(CCc3ccccc32)C1=O)c1ccc(Br)cc1 (stereo unspecified)	-6.1	-1.7	1.0	3.0	0.8	0.6
NS(=O)(=O)c1cccc(NC(=O)COC(=O)c2ccc(S(=O)(=O)N3CCOCC3)cc2)c1	3.9	12.3*	0.2	-1.1	0.0	4.2
CCc1cccc(N(C(=O)c2csnn2)C(C(=O)NC(C)(C)CC)c2ccccn2)c1 (stereo unspecified)	-19.1	14.9	.	0.2	-1.3	-8.1
COc1ccc(C2C(C#N)=C(N)Oc3n[nH]c(-c4ccccn4)c32)c(OC)c1OC (stereo unspecified)	-4.0	7.5	-4.7	-2.2	.	69.7*
Cc1ccc(NC(=O)CS(=O)(=O)c2cn(C)c3ccccc23)c(C)c1	-9.5	9.0	-0.7	-0.2	1.8	104.2*
O=C(CN1CCCCC1)Nc1cccc(Cl)c1	3.1	-6.7	.	-0.6	-0.4	-14.7
O=C1NC(=NN=Cc2ccco2)SC1Cc1ccc(F)cc1 (stereo unspecified)	.	.	.	.	.	-7.7
CC(C)CN(C(=O)c1ccco1)c1nc2ccccc2s1	-16.8	8.4	.	-2.0	0.9	-23.2
Cc1cccc(N=C2NN=C(c3ccccc3F)CS2)c1C	-31.1	16.7	.	-2.7	1.2	44.0*
CCOc1ccc(C=Nn2nnnc2N)cc1O	.	8.0	.	.	.	.
O=C(NC(=S)NCc1nc2ccccc2[nH]1)c1ccc(F)cc1	-31.8	-5.3	.	-3.9	0.7	-2.2
COc1cc(OC)c2ccc(=O)oc2c1C(CCN1CCN(c2ccccc2)CC1)c1ccc(N(C)C)cc1 (stereo unspecified)	-12.2	-4.7	1.2	-1.3	-2.0	55.4*
Cc1cc2cc(CNS(=O)(=O)c3ccc(Br)cc3)ccc2n1C	.	.	.	.	.	36.0*
CC(=O)Nc1cccc(NC(=O)c2ccc(Br)cc2)c1	-47.8	1.1	7.2	-1.1	10.3*	-4.8
CCNC(=O)N(CC)C[C@H]1N[C@@](C)(C(=O)OC)[C@H]2C(=O)N(C)C(=O)[C@@H]12	-3.7	-12.6	-0.5	-0.1	-6.0	-5.8
COc1cc(NC(=O)CSc2ccc(-c3ccccn3)nn2)cc(OC)c1	-21.0	8.8	-1.6	-4.1	0.5	77.5*
O=C(CSc1nc(-c2cccc([N+](=O)[O-])c2)cs1)c1ccc2c(c1)OCO2	.	.	.	.	.	-3.0
Cc1cc(C)cc(-n2ccnc2SCC(=O)Nc2cccc(Cl)c2)c1	.	.	.	.	.	47.0*
CCCNC(=O)C[C@H]1CC[C@H]2[C@H](COc3ccc(NC(=O)c4cccc(OC)c4)cc3C(=O)N2C)O1	.	.	1.4	.	2.1	.
